Screening data as filed in PubChem BioAssay.
An excerpt weighted towards active compounds, which were near 7.5% of everything screened.
SMN2 splice enh: increases expression of the SMN2 splice variant | Potency, µM (doses to about 46.1 µM), without a hit: at the highest dose activity change, positive = activation, usual class: activators | AID 1458 | hit rate 2.8% among 210,000 | HEK293 SMN2-luciferase splicing reporter, luminescence, 30-36 h; note: % of control where 0% means no effect; nearly all actives have a fitted effect of over 55% in size
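qHTS luciferase splicing reporter: luminescence rises when SMN2 exon 7 is included in transfected HEK293 cells. Compound exposure lasted 30-36 h at 37C, with 4.5 mM final sodium butyrate as control, followed by a ONE-Glo read.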
ELG1 genotox: induces genotoxicity in HEK293T cells with luciferase-tagged ELG1; HEK293T ELG1-luciferase reporter, luminescence, 16 h; Potency, µM (top dose mostly 46 µM), for inactives: at the top dose activity change, positive = activation, actives largely listed as activators; hit rate 1.3% among 330,000; note: % of control where 0% means no effect; nearly all actives have a fitted effect of over 60% in size
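After overnight (16 hr) compound treatment at 37 °C, ELG1-luciferase HEK293T cells were lysed with ONE-Glo; luminescence quantified 30 min later at room temperature.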
FLuc counter: inhibits or activates purified firefly luciferase, miR-21 counter-screen. P08659. purified FLuc, Km substrates, luminescence inhibition. Potency, µM (top dose mostly 57.5 µM), for the others: at the highest dose activity change, negative = inhibition, most hits filed as inhibitors. hit rate 6.9% among 360,000;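 note: plate controls were vehicle for no effect and reference inhibitor for full effect; nearly all actives have a fitted effect of over 55% in size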
Target sequence (P08659 whole entry, looked up): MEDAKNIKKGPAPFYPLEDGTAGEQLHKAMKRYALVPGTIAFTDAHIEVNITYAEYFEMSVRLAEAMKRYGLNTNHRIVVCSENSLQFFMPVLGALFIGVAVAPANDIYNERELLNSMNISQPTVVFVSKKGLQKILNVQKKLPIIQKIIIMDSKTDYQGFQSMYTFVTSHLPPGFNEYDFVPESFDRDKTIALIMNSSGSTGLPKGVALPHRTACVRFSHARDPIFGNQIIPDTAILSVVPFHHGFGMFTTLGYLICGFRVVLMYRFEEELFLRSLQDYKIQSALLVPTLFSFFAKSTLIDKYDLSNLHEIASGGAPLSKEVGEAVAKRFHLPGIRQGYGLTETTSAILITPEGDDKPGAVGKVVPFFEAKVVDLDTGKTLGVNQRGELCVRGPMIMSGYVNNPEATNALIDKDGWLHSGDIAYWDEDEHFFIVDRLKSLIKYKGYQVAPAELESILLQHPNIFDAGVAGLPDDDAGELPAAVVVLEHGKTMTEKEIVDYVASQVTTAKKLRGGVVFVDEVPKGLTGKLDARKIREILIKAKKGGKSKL
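Purified P. pyralis luciferase (10nM final) with 10uM D-luciferin and 10uM ATP (Km levels) in 50mM Tris acetate pH 7.5, 10mM Mg acetate, 0.01% Tween-20, 0.05% BSA; qHTS 6-point titration, ~60 µM downward; luminescence read.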
NPC1 prom act: activates the NPC1 promoter; Huh7 NPC1 promoter luciferase reporter, 24 h; Potency, µM (top dose mostly 9.22 µM), for inactives: at the highest dose activation, actives largely listed as activators; hit rate 2.4% among 320,000; AID 485313; note: % of control where 0% means no effect; nearly all actives have a fitted effect of over 60% in size
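NPC1 promoter–luciferase Huh7 cells; 24 h compound; luminescence.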
KinaseGlo FLuc: counter-screen: inhibitors of Kinase-Glo firefly luciferase. Kinase-Glo luciferase, ATP luminescence, 8 min. Potency, µM (top dose mostly 38.3 µM), for the others: top-dose activity change, negative = inhibition, usual class: inhibitors. hit rate 0.28% among 200,000; note: % is set by controls: 0 for no effect and ±100 for the full control effect; nearly all actives have a fitted effect of over 60% in size
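Kinase-Glo luciferase light output from ATP and luciferin was measured with 10 uM ATP, within the enzyme's linear range. Buffer: 50 mM imidazole pH 7.2, 50 mM KCl, 7 mM MgCl2, 0.01% Tween 20, 0.05% BSA; luminescence read after 8 min at ambient temperature.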
Rab9 promoter act: activators of Rab9 promoter; Huh7 Rab9 promoter-luciferase reporter, luminescence, 24 h; hit rate 2.8% among 320,000; AID 485297; Potency, µM (series often up to 9.22 µM), without a hit: at the top dose activation, negative = inhibition, actives largely listed as activators; note: % of control where 0% means no effect; nearly all actives have a fitted effect of over 60% in size
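Cell-based reporter: Huh7 stable for Rab9 promoter-driven luciferase, plated in reduced-serum medium with 10% FBS at 1500 cells/well, compound-treated 24 h at 37 °C, luminescence read after 10 min reagent.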
Starred values were filed as active, the others as inactive; [ ] = remark or other dose. Calls come from the whole dose curve; as a rule, active = well fitted curve in the direction sought with a large enough effect; inconclusive = small, poorly fitted or top-dose-only effect, or another doubt; inactive = no such curve, though single readings can be large; an effect the other way counts as inactive or inconclusive. Potency is the fitted concentration of half-maximal effect.

Results for COc1ccc(-c2csc(NC(=O)CCN3C(=O)C4CC=CCC4C3=O)n2)cc1OC (stereo unspecified) ?
ELG1 genotox: -2%; FLuc counter: 17µM*; NPC1 prom act: 2%; Rab9 promoter act: 1%

Results for O=C(CSc1nnc(Cc2ccccc2)o1)Nc1ccc(N2CCOCC2)cc1 ?
ELG1 genotox: 3%

How did Nc1ccc([N+](=O)[O-])c(N)c1 do in these assays?
SMN2 splice enh: -1%

How did O=C(c1ccco1)N1CCN(C(=O)c2cn(-c3ccccc3)nc2-c2ccc(F)cc2)CC1 do in these assays?
ELG1 genotox: 5%; FLuc counter: 4.8µM*; NPC1 prom act: 5%; Rab9 promoter act: 12%

Results for Cc1ccc(NC(=O)Nc2ccc3c(c2)CCC3)cc1C ?
ELG1 genotox: 14%; FLuc counter: 1%; NPC1 prom act: 30%; Rab9 promoter act: 29%

Results for Cc1ccc2cc(-c3noc(C(C)(C)C)n3)c(=O)[nH]c2c1 ?
SMN2 splice enh: -4%; ELG1 genotox: 1%; FLuc counter: -18%; NPC1 prom act: 8%; KinaseGlo FLuc: 3%; Rab9 promoter act: 21%

Results for Cc1cccc(Nc2ncnc3c2cnn3C)c1 ?
SMN2 splice enh: 2%; ELG1 genotox: inconclusive; FLuc counter: -4%; NPC1 prom act: 1%; KinaseGlo FLuc: 2%; Rab9 promoter act: -1%

Results for CC1(c2ccc3ccccc3c2)NC(=O)N(CC(=O)N2CCN(Cc3ccc(C#N)cc3)CC2)C1=O (stereo unspecified) ?
ELG1 genotox: -5%; FLuc counter: 1%; NPC1 prom act: -36%; Rab9 promoter act: -39%

Results for O=C(Nc1cc(S(=O)(=O)N2CCOCC2)ccc1N1CCOCC1)c1cc2c(s1)CCC2 ?
ELG1 genotox: -5%; FLuc counter: -1%; NPC1 prom act: -2%; Rab9 promoter act: -9%

What do the screens show for `Cc1ccc2c(c1)c1ncnc(N3CCC4(CC3)OCCO4)c1n2C`?
SMN2 splice enh: inconclusive; ELG1 genotox: 15%; FLuc counter: 11µM*; NPC1 prom act: 17%; KinaseGlo FLuc: 3%; Rab9 promoter act: 16%

Results for Cc1cc(C(=O)N2CCN(S(C)(=O)=O)CC2)sc1-c1ccccc1 ?
SMN2 splice enh: -14%; ELG1 genotox: 6%; FLuc counter: 6%; NPC1 prom act: -3%; KinaseGlo FLuc: -8%; Rab9 promoter act: -4%

How did COc1ccc(OC)c(-c2csc(NC(=O)CN3C(=O)NC4(CCCC4)C3=O)n2)c1 do in these assays?
ELG1 genotox: 1%; FLuc counter: -3%; NPC1 prom act: -3%; Rab9 promoter act: -10%

Results for Cc1occc1C(=O)N/N=C/c1ccccc1[N+](=O)[O-] ?
ELG1 genotox: inconclusive; FLuc counter: 9.5µM*; NPC1 prom act: 3.2µM*; Rab9 promoter act: 4µM*

What do the screens show for `CSc1ncc(C(=O)Nc2ccc(C(C)=O)cc2)c(-c2ccccc2)n1`?
ELG1 genotox: 12%; FLuc counter: -17%; NPC1 prom act: 29%; Rab9 promoter act: 27%

Results for CCCc1cc(=O)n2[nH]c(C)nc2n1 ?
SMN2 splice enh: 11%; ELG1 genotox: 2%; FLuc counter: 0%; NPC1 prom act: 0%; KinaseGlo FLuc: -2%; Rab9 promoter act: 4%

What do the screens show for `CN(C)c1ccc(NC(=S)c2ccc3ccccc3n2)cc1`?
ELG1 genotox: inconclusive; FLuc counter: 17µM*; NPC1 prom act: inconclusive; Rab9 promoter act: 24%

Results for O=C(OCc1cc(=O)n2nc(-c3cccs3)sc2n1)c1ccccc1 ?
FLuc counter: -9%

How did O=C(Nc1cccc(Cn2cccn2)c1)c1cc2c(s1)CCCC2 do in these assays?
SMN2 splice enh: inconclusive; ELG1 genotox: inconclusive; FLuc counter: inconclusive; NPC1 prom act: 0.11µM*; KinaseGlo FLuc: -27%; Rab9 promoter act: 0.35µM*

Results for CCc1ccc(-c2csc(NC(=O)C3=NN(c4ccccc4)C(=O)CC3)n2)cc1 ?
SMN2 splice enh: -43%; ELG1 genotox: -1%; FLuc counter: 6µM*; NPC1 prom act: 1%; KinaseGlo FLuc: 0%; Rab9 promoter act: -14%

How did CN(CC(=O)Nc1ccc(F)cc1F)S(=O)(=O)c1ccc(C(=O)N2CCOCC2)s1 do in these assays?
FLuc counter: -5%
